# From PubChem BioAssay (NCATS)
# Inconclusive results are not listed. The source made the active and inactive calls. Unless noted, calls come from the whole dose curve; as a rule, active = well fitted curve in the direction sought with a large enough effect; inconclusive = small, poorly fitted or top-dose-only effect, or another doubt; inactive = no such curve, though single readings can be large; an effect the other way counts as inactive or inconclusive.
# Key:
# [1] = target: Thyrotropin-releasing hormone receptor (Homo sapiens) (UniProt P34981); assay: qHTS for Small Molecule Agonists and Allosteric Enhancers of Human TRH Receptor: Validation Screen for Agonists (AID 493127;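 active = calcium activation more than 3 SD above the typical response in the agonist read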; note: 0% is about no effect); conditions: TRH receptor agonist cell assay; at 2 µM; stronger effect = higher value
# Chain of Thyrotropin-releasing hormone receptor (Homo sapiens) (P34981 whole entry, looked up): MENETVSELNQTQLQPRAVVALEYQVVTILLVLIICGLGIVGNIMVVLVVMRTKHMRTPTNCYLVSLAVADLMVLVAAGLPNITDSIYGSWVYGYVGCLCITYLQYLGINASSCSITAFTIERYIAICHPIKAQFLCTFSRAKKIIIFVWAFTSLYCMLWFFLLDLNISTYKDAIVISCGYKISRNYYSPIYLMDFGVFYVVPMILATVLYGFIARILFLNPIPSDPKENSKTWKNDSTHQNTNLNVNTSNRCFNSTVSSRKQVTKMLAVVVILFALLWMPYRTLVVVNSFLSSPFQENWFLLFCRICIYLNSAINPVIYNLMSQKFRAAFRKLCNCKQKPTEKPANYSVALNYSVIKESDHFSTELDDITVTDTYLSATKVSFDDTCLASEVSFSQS
# Procedure, shortened: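 TRHR cells loaded with fluo-8 calcium dye; FDSS kinetic fluorescence (Ex 480/Em 530) read at 1 s/cycle after 23 nL compound addition. Agonist-mode calcium response recorded before the 10 nM TRH (EC20) addition.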
# [2] = target: Galactokinase (Homo sapiens) (UniProt P51570); assay: qHTS Validation Assay for Inhibitors of Human Galactokinase (GALK) (AID 493189); conditions: purified human GALK enzyme activity, qHTS 7-point titration; series mostly up to 57.5 µM; note: 0% is about no effect
# Chain of Galactokinase (Homo sapiens) (P51570 whole entry, looked up): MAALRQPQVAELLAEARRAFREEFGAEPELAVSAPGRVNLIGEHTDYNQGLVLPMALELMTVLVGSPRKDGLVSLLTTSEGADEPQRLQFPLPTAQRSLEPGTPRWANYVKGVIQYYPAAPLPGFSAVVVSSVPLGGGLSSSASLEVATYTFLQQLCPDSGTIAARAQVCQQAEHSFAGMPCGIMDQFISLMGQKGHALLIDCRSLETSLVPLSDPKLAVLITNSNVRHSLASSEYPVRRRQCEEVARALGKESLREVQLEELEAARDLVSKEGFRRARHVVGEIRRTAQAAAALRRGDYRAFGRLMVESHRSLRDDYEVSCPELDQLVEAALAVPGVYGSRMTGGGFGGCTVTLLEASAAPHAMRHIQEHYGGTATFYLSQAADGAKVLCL
# Procedure, shortened: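 GALK (5 nM) with 35 uM ATP and 100 uM galactose in HEPES pH8.0, MgCl2, NaCl, DTT, BSA; 1 h at room temperature. Residual ATP read by Kinase-Glo Plus luminescence after 10 min.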
# [3] = Validation screen for small molecules that induce DNA re-replication in SW480 colon adenocarcinoma cells (AID 504364); conditions: DNA re-replication phenotype (high-content imaging); series mostly up to 46.1 µM; note: 0% is about no effect
# Procedure, shortened: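 SW480 cells (250/well) exposed 48 h at 37 C, 5% CO2, then Hoechst-stained 40 min. Nuclear DNA content imaged by fluorescence scanning (405 nm excitation, 500-530 nm emission); re-replication scored as increased nuclei with elevated intensity.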
# [4] = target: DNA dC->dU-editing enzyme APOBEC-3G (Homo sapiens) (UniProt Q9HC16); assay: qHTS for inhibitors of Vif-A3G interactions: Validation (AID 588379); conditions: Vif-A3G protein interaction assay; series mostly up to 46.1 µM; note: 0% is about no effect
# Chain of DNA dC->dU-editing enzyme APOBEC-3G (Homo sapiens) (Q9HC16 whole entry, looked up): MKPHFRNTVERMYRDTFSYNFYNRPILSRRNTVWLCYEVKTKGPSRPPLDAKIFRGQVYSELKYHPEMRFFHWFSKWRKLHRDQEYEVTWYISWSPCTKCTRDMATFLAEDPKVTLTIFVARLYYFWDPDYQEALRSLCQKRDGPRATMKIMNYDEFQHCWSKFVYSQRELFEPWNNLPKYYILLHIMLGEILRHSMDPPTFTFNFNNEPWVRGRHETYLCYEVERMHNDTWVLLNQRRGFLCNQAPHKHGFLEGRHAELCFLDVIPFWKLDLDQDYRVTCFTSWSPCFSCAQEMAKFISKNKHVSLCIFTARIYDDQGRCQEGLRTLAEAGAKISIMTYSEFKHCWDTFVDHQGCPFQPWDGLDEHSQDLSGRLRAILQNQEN
# Procedure, shortened: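 HeLa cells stably expressing Vif and A3G-eYFP, 700 cells/well, incubated overnight at 37 deg C, then exposed to compound overnight at 37 deg C. Inhibition of Vif-mediated degradation read as increased yellow fluorescence (Ex 488/Em 500-530) by laser-scanning cytometry.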
# [5] = target: Voltage-gated inwardly rectifying potassium channel KCNH2 (Homo sapiens) (UniProt Q12809); assay: qHTS Assay for Small Molecule Inhibitors of the Human hERG Channel Activity (AID 588834); conditions: U2OS BacMam hERG, FluxOR thallium flux fluorescence; series mostly up to 46.1 µM;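 note: top concentration of the series differs between compounds; % is set by controls: 0 for no effect and ±100 for the full control effect; lower thallium flux fluorescence means stronger hERG block; nearly all actives have a fitted effect of over 50% in size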
# Chain of Voltage-gated inwardly rectifying potassium channel KCNH2 (Homo sapiens) (Q12809 whole entry, looked up): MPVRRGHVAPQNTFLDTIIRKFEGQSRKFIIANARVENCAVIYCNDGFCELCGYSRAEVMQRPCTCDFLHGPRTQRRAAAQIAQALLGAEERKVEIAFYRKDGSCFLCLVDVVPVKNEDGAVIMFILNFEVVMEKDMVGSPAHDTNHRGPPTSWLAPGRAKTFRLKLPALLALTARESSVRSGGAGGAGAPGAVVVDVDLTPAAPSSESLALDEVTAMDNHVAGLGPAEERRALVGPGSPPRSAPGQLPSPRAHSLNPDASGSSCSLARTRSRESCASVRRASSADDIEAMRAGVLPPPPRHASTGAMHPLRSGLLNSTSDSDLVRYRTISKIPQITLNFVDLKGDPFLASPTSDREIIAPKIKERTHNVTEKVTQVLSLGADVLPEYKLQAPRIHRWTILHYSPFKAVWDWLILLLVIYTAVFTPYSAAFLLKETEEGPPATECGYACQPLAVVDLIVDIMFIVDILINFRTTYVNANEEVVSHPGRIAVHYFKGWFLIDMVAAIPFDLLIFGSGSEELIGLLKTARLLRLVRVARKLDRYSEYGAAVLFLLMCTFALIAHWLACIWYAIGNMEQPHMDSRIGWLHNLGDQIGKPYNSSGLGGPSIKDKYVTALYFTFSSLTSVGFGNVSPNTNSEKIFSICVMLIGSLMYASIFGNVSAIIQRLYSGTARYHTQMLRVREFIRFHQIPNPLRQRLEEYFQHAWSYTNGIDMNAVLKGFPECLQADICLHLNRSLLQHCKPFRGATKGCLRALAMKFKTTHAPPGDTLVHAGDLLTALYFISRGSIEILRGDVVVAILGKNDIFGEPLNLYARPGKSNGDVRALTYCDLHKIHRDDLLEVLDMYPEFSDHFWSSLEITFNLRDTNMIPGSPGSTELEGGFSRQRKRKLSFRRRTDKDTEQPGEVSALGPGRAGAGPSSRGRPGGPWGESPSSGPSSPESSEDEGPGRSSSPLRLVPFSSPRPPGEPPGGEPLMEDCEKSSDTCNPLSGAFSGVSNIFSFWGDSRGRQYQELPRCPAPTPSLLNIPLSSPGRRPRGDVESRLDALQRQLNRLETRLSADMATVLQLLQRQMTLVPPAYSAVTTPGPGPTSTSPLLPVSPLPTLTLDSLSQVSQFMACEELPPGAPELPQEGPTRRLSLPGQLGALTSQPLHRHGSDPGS
# Procedure, shortened: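 U2OS cells transduced with hERG via BacMam (MOI ~100), plated 2000/well, loaded with FluxOR thallium dye, compound ~10 min, then stimulation buffer; fluorescence decrease read kinetically; AC50 from Hill fits.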
# [6] = qHTS profiling for inhibitors of Plasmodium falciparum (3D7) proliferation (AID 743322);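 note: infected erythrocytes exposed to compound for 72 h before lysis; 100% = DMSO vehicle wells and 0% = 0.29 µM artemisinin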; conditions: P. falciparum 3D7 proliferation; at 28.7 µM (top of the series)
# Procedure, shortened: (§1)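 Erythrocytes infected with P. falciparum (0.3% parasitemia, 2.5% hematocrit) incubated with compounds 72 h at 37 C, 5% CO2. Lysis with saponin/Triton buffer containing SYBR Green I, overnight at room temperature in the dark; DNA fluorescence (485/535 nm) normalised to 0.29 uM artemisinin and DMSO.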
# [7] = qHTS profiling for inhibitors of Plasmodium falciparum (DD2) proliferation (AID 743323; call rule not given here); conditions: lower = more inhibition; at 28.7 µM (top of the series)
# Procedure, shortened: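 Parasite proliferation measured via DNA-dye fluorescence, as uninfected erythrocytes lack DNA. Cultures at 0.3% parasitemia and 2.5% hematocrit incubated 72 h with compound; signal scaled between vehicle and 0.29 uM artemisinin wells.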
# [8] = qHTS profiling for inhibitors of Plasmodium falciparum (HB3) proliferation (AID 743324); conditions: Plasmodium falciparum HB3 blood-stage proliferation; at 28.7 µM (top of the series);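 note: 100% = DMSO vehicle wells and 0% = artemisinin-treated control wells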
# Procedure, shortened: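 P. falciparum HB3 grown in erythrocytes (0.3% parasitemia, 2.5% hematocrit final) with compound for 72 h at 37 C, 5% CO2. Parasite DNA detected by SYBR Green after saponin/triton lysis overnight; normalized to 0.29 uM artemisinin and DMSO.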
# [9] = qHTS profiling of the MIPE4 collection as inhibitors of Plasmodium falciparum (3D7) proliferation (AID 743344; call rule not given here;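 note: scaled between DMSO vehicle wells and 0.29 µM artemisinin as full inhibition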); conditions: P. falciparum 3D7 in erythrocytes, SYBR Green DNA fluorescence, 72 h; at 28.5 µM (top of the series)
# Procedure, shortened: as §1
# [10] = qHTS profiling of the MIPE4 collection as inhibitors of Plasmodium falciparum (DD2) proliferation (AID 743345; call rule not given here); conditions: P. falciparum Dd2 in erythrocytes, SYBR Green DNA, 72 h; at 28.5 µM (top of the series)
# Procedure, shortened: as §1
# [11] = qHTS profiling of the MIPE4 collection as inhibitors of Plasmodium falciparum (DD2) proliferation (Rep 2) (AID 743346; call rule not given here); conditions: P. falciparum Dd2 in erythrocytes, SYBR Green DNA, 72 h; at 28.5 µM (top of the series)
# Procedure, shortened: as §1
# [12] = qHTS profiling of the MIPE4 collection as inhibitors of Plasmodium falciparum (HB3) proliferation (AID 743347; call rule not given here;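 note: plate controls were DMSO vehicle wells for no effect and artemisinin wells for full effect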); conditions: P. falciparum HB3 in erythrocytes, SYBR Green DNA, 72 h; at 28.5 µM (top of the series)
# Procedure, shortened: as §1
# [13] = tested on: Zika virus NS2B-NS3 protease; assay: Primary screen GU AMC qHTS for Zika virus inhibitors (AID 1347154); conditions: Zika NS2B-NS3 unlinked protease, AMC fluorogenic substrate; series mostly up to 54.1 µM;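 note: 0% = no-inhibitor control and -100% = no-enzyme control; nearly all actives have a fitted effect of over 70% in size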
# Procedure, shortened: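 Unlinked Zika NS2B hydrophilic domain/NS3 protease domain noncovalent complex (25 nM final) in 10 mM Tris-HCl pH 8.0, 0.01% Tween 20, with AMC peptide substrate. Fluorescence (ex 340, em 450 nm) change over 15 min, room temperature; percent inhibition fitted to 4-parameter Hill equation.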
# [14] = Primary qHTS for small molecule stabilizers of the endoplasmic reticulum resident proteome: Secreted ER Calcium Modulated Protein (SERCaMP) assay (AID 1508630); conditions: SH-SY5Y GLuc-SERCaMP (Gaussia luciferase released on ER calcium loss) secretion, thapsigargin, luminescence; series mostly up to 38.4 µM; note: % is set by controls: 0 for no effect and ±100 for the full control effect
# Procedure, shortened: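 GLuc-SERCaMP-expressing SH-SY5Y cells, pretreated 16 h with compound, are challenged with thapsigargin to empty ER calcium stores; after 4 h, coelenterazine is added directly to the medium and luminescence is imaged.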
smiles,measurement,setting,value
COc1cc2c(cc1C(F)(F)F)N(C(=O)Nc1cc(F)cc(-c3cccnc3)c1)CC2,activation,[1],5.25% (inactive)
same,outcome,[2],inactive
same,outcome,[3],inactive
same,Potency,[4],inactive
same,Potency,[5],inactive
same,remaining parasite growth % (stronger effect = lower value),[6],-1.39%
same,"activity, percent of control",[7],5.68%
same,"remaining proliferation (% of control), lower = more inhibition",[8],-0.36%
same,"parasite growth, % of DMSO control",[9],6.27%
same,"parasite growth remaining, % of DMSO control (lower = more inhibition)",[10],15.3%
same,"parasite growth, % of control (lower = inhibition)",[11],34.1%
same,"growth, % of control",[12],3.34%
same,Potency,[13],inactive
same,Potency,[14],inactive
